40 compounds from PubChem BioAssay (NCI) can be followed below.

The structures appear in SMILES notation. About 83,000 compounds went through this panel and 20% of them were active in at least one assay; those are over-represented in the sample as a whole.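 Plates (96-well) were seeded with cells, treated with compound at one concentration, and incubated for 48 hours before percent growth was determined.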 Activity calls are given as the source filed them.

The experiment deals with A498 renal. The experiment in a line: NCI-60 one-dose screen, 48 h (100 = growth as untreated, 0 = no growth, -100 = all killed). The conditions noted are these: 10 µM unless noted. How it is done: Growth inhibition of the A498 human tumor cell line is measured as a screen for anti-cancer activity. Cells are grown in 96 well plates and exposed to the test compound for 48 hours. Compounds are tested at a single concentration, which is 10^-5 M for most compounds. The reported endpoint is percent growth (GI% or GIPRCNT), where numbers from 0 - 100% represent growth inhibition, and numbers from -100% - 0 represent cell death. For example, a value of 40 represents 60% growth inhibition. A value of 0 means no net growth occurred over the course of the experiment. A value of -40 indicates 40% of cells at the beginning of the experiment died by the end of the experiment. A value of -100 means all cells are dead at the end of the experiment.
NCI-60 Human Tumor Cell Lines Screen was performed using the standard one-dose NCI protocol, which is described in more detail at https://dtp.cancer.gov/discovery_development/nci-60/default.htm.
Compounds with GIPRCNT values below 10 were considered active. Activity score was based on GIPRCNT using the following formula: […]
Score is 0 for GIPRCNT values of 100 or above, 50 for GIPRCNT values of 0, and 100 for GIPRCNT values of -100.
Consider `CC(=O)N(N=Nc1ccccc1)c1cccc2ccccc12`, for which the growth was 115% (inactive).
Regarding `CCCCC(=O)Nc1ncc(Cc2ccc(Cl)cc2)s1`, the growth was 70.6% (inactive).
As to `COc1ccc(C(=O)C2C(c3ccc(OC)cc3)CN(C)C23C(=O)Nc2ccccc23)cc1` (stereo not given), the growth was 99.8% (inactive).
With `COc1ccc(N2CCC(=O)NC2=S)cc1`, the growth was 108% (inactive).
To `CC1(C)c2[nH]c3ccccc3c2C[C@]2(C)[C@H]3CC=C4[C@@H]5C[C@@](C)(C(N)=O)CC[C@]5(C)CC[C@@]4(C)[C@]3(C)CC[C@@H]12` belongs 67.9% (inactive); to `COc1cnc2c(c1)C(=O)c1c-2n(CCCNCCO)c(=O)c2ccncc12`, -33.3% (active).
Regarding `Nc1ncnc2c1N=C(c1ccc3c(c1)OCO3)CC(c1ccc([N+](=O)[O-])cc1)N2` (stereo not given), the growth is 67.3% (inactive).
To `Brc1ccc(-n2cc(-c3nn[nH]n3)c(-c3cccs3)n2)cc1` belongs 81.5% (inactive); to `O=C(CCc1nnc(Cn2cnc3nc[nH]c3c2=O)o1)c1nc2ncccc2[nH]1`, 94.8% (inactive); to `Oc1ccc(CCn2c(O)c(/C=C3\CN=c4ccccc4=N3)sc2=S)cc1`, 37.3% (inactive).
To `COC(=O)/C(CCC=C(C)C)=C1\[C@@H](OC(C)=O)C[C@@]2(C)[C@H]1C[C@@H](O)[C@H]1[C@@]3(C)CC[C@H](NCCN)[C@@H](C)[C@@H]3CC[C@@]12C` belongs 94.4% (inactive); to `O=C(c1ccccc1)C1C(=O)N2C(=S)N(c3ccccc3)C(=O)C2C1c1ccc(Cl)cc1` (stereo not given), 81.9% (inactive); to `COc1cc(NC(C)CCCNC(C)C)c2ncccc2c1OC` (stereo not given), 61.3% (inactive).
For `O=C(c1ccc(-c2nc(CSc3nc4ccccc4s3)no2)cc1)N1CCSCC1` the value was 82.1% (inactive); for `COc1cccc(CNc2ncnc3c2ncn3C2OC(CO)C(O)C2O)c1O` (stereo not given), -0.46% (active).
As for `c1ccc(C2=NN[C@H](c3cn(-c4ccccc4)nc3-c3ccccc3)C2)cc1`, the growth is 54.5% (inactive).
On to `CCn1c(SCC(=O)c2ccc(Br)cc2)nnc1-c1ccncc1`, for which the growth was 91.1% (inactive).
For `COc1ccc(-c2ccc3cnc4sc(-c5ccc(OC)cc5)nc4c3n2)cc1` the value was 63.4% (inactive); for `Fc1cc2c(cc1Cl)N(c1ncnc3ccc(-c4cnc5[nH]ncc5c4)cc13)CC2`, -6.52% (active).
To `CC12CCC3c4ccccc4CCC3(CO1)C2` (stereo not given) belongs 78.9% (inactive); to `COc1ccc2[nH]cc(-c3nc(-c4c[nH]c5ccncc45)cs3)c2c1`, 81.5% (inactive).
For `CCNc1nc(-c2ccc(Cl)c(OC)c2)c(-c2ccnc(NCCCNS(=O)(=O)c3ccc(Cl)cc3)n2)s1` the value was 66.8% (inactive); for `CC1(c2ccccc2O)NN=C(/N=C/c2cccc([N+](=O)[O-])c2)N1C(Cc1c[nH]c2ccccc12)C(=O)O` (stereo not given), 90.9% (inactive); for `Cn1cc(-c2nc(-c3c[nH]c4ccncc34)cs2)c2ccccc21`, 85.3% (inactive).
Turning to `O=C1NC(=O)c2c1c1c3ccccc3ccc1c1[nH]c3ccc(Br)cc3c21`, the growth is -10.7% (active).
For `C=CCn1c(SCC(=O)Nc2ccc(C(=O)/C=C/c3ccc(Cl)cc3)cc2)nnc1-c1cc(-c2ccc(S(N)(=O)=O)cc2)nc2ccccc12`, the growth was 89% (inactive).
To `C1=C(N2CCCC2)CCC1` belongs 109% (inactive).
For `COc1cc(/C=C/C(=O)c2cccc(Nc3nc(Nc4ccccc4)nc(Nc4ccccc4)n3)c2)cc(OC)c1OC` the value was 68.8% (inactive); for `CCCCCC(=O)OCC(=O)O[C@@H]1C[C@]2(C(C)C)O[C@@]1(C)[C@@H]1CC[C@@H](C)[C@H]1[C@@H]2OC(=O)/C=C/c1ccccc1`, -88.6% (active); for `CC1(C)CC[C@]2(C(=O)O)CC[C@]3(C)C(=CC[C@@H]4[C@@]5(C)C/C(=C/O)C(=O)C(C)(C)[C@@H]5CC[C@]43C)[C@@H]2C1`, 85.6% (inactive).
For `CN[C@]12CC3(C=CC(=O)C=C3)O[C@@]1(Cc1ccc(OC)cc1)N(C)C(=O)N2` the value was 97% (inactive); for `COc1cc(-c2cc(-c3cccs3)c(C#N)c(N3CCOCC3)n2)cc(OC)c1OC`, 66.4% (inactive).
Take `N#Cc1c(N)nnn1Cc1cc(=O)oc2c1ccc1ccccc12`: the growth was 89.7% (inactive).
For `CC[C@]12C=CCN3CC[C@@]4(c5cc(NC(=O)CCC(=O)OCc6cn(Cc7ccc(F)cc7)nn6)c(OC)cc5N(C)[C@H]4[C@@](O)(C(=O)OC)[C@@H]1OC(C)=O)[C@@H]32` the value was 109% (inactive); for `COc1cc(-c2cc(-c3ccc(N(C)C)cc3)nc(N3CCC(O)CC3)c2C#N)cc(OC)c1OC`, 26.3% (inactive).
For `COc1cc(/C=C\c2cc(/C=C\c3ccc(O)c(OC)c3)n(C(=O)COc3ccc(Cl)cc3Cl)n2)ccc1O` the value was 17.6% (inactive).
For `Cc1cccc(Cl)c1NC(=O)c1ccc2nc(NC(=O)NCCN(C)C)sc2c1` the value was 90.7% (inactive); for `O=C(N/N=C/c1ccc(F)cc1)c1ccc(C(F)(F)F)nc1Nc1cccc(C(F)(F)F)c1`, -1.26% (active); for `CCOC(=O)C(=Cc1cccc(Cl)c1)C(=O)OCC`, 112% (inactive).
Regarding `COc1cc2oc(-c3cccc(NC(=O)c4cccc(Br)c4)c3)cc(=O)c2c(OC)c1OC`, the growth is 46.6% (inactive).
